AC50 and outcome data for 30 compounds are collected here from PubChem BioAssay (EPA / NIEHS).

Molecules are shown by their SMILES. “And” between values parts separate entries of the source, which are not always exact repeats. Equal entries are not always repeated. Results filed as inconclusive are left out. More than one record can exist for a structure, and the calls need not agree. The source made the active and inactive calls. The calls were made as follows: active = hit-call score of the fitted dose curve at least 0.9, where 1 is the maximum; inconclusive = response in the unintended direction; inactive = score below 0.9.

For assay [1], the target named is chimpanzee Androgen Receptor (AR), AR (gene 747460) (UniProt O97775). Put plainly: NVS_NR_cAR: NovaScreen (NVS) Nuclear Receptor Binding Assay for chimpanzee Androgen Receptor (AR) (AID 2283346).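 Also: a loss of bound radioligand signal versus DMSO counts as binding.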 The gist of the method: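 Radioligand binding to chimpanzee AR expressed in Sf9/Sf21 cells, cell-free, measured 72 h after dosing by lysate-based scintillation counting. Loss of signal vs DMSO; initial duplicate screen at 25 uM, actives retested in concentration series.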
Chain of chimpanzee Androgen Receptor (AR), AR (gene 747460) (O97775 whole entry, looked up): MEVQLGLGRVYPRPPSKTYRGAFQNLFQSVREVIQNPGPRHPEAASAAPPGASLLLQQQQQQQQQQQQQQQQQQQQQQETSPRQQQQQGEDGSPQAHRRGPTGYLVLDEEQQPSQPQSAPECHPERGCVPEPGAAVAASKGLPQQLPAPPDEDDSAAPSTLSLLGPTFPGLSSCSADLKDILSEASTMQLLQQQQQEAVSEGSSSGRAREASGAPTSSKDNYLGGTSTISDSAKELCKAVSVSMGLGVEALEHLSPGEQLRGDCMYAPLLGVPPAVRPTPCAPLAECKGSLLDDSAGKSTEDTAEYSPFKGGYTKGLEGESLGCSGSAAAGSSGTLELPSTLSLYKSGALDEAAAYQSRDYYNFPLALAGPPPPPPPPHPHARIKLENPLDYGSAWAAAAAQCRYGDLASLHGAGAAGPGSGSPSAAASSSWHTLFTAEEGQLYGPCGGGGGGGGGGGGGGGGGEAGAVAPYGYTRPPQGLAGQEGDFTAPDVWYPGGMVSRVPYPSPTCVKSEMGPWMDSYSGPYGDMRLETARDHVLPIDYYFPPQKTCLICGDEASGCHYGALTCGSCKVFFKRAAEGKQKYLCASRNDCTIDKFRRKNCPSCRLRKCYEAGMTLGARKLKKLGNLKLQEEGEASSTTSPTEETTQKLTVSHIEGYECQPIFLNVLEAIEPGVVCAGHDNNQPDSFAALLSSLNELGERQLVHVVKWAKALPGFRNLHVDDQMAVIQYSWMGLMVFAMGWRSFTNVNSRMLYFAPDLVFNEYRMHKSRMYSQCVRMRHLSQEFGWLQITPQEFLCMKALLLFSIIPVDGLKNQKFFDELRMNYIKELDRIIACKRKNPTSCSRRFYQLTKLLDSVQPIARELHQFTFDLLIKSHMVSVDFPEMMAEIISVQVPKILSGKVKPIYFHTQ

The target in assay [2] is Estrogen receptor (Homo sapiens) (UniProt P03372). The experiment in a line: OT_ER_ERaERa_1440: Odyssey Thera (OT) 24-hour HEK293T Protein-Complementation Assay for Estrogen Receptor-alpha/-alpha Homodimer (AID 2283349).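 Also: hits raise fluorescence above DMSO for agonists and antagonists alike.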 An outline of the steps:
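Cells (HEK293T) carrying the fragment-tagged ERα LBD (aa 310-547) pair are treated with chemical for 24 hours. Nuclear and/or cytoplasmic fluorescence is then quantified on a laser scanning cytometer. Activity is scored as signal gain against DMSO.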

Assay [3] deals with Bile acid receptor (Homo sapiens) (UniProt Q96RI1). Put plainly: NVS_NR_hFXR_Antagonist: NovaScreen (NVS) Nuclear Receptor Binding Assay for human Farnesoid X Receptor Antagonism (FXR) (AID 2283350). The gist of the method:
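Antagonist-format time-resolved FRET binding assay with extracted human receptor protein, read 1 hour after compound addition. Compounds first screened at 25 uM in duplicate, then actives tested in concentration series, with loss of signal relative to DMSO.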

For assay [4], the target named is Estrogen receptor (Homo sapiens) (UniProt P03372). The experiment in a line: OT_ER_ERaERa_0480: Odyssey Thera (OT) 8-hour HEK293T Protein-Complementation Assay for Estrogen Receptor-alpha/-alpha Homodimer (AID 2283351).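 Also: rise in fluorescence from reassembled reporter fragments on ERα LBD homodimer in nucleus or whole cell.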 An outline of the steps:
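Measures ERα LBD (aa 310-547) homodimer complementation in stably transfected HEK293T at 8 h post-dose, with fluorescence intensity quantified on a laser scanning cytometer relative to DMSO controls.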

The target of assay [5] is T1, Estrogen receptor (Homo sapiens) + Estrogen receptor beta (Homo sapiens) (UniProt P03372+Q92731). The experiment in a line: OT_ER_ERaERb_0480: Odyssey Thera (OT) 8-hour HEK293T Protein-Complementation Assay for Estrogen Receptor-alpha/-beta Heterodimer (AID 2283352). The gist of the method:
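Human HEK293T cells were treated for 8 hours and receptor heterodimerisation was detected through reconstitution of a fluorescent reporter split between ER-alpha and ER-beta ligand-binding domains. Activity was analysed as gain of signal against DMSO.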

Assay [6] concerns the target Androgen Receptor/SRC-1 Co-activator, AR (gene 367) (UniProt P10275). The experiment in a line: OT_AR_ARSRC1_0960: Odyssey Thera (OT) 16-hour HEK293T Protein-Complementation Assay for Androgen Receptor/SRC-1 Co-activator (AID 2283353).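 Also: actives raise the signal above DMSO so potency reflects increased AR and SRC-1 complex.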 The gist of the method: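 Sixteen-hour cell assay: Venus halves fused to AR and SRC-1 in HEK293T report binding. Images at 488/635 nm give an N/C ratio in the 488 nm channel over ≥400 cells, analysed as signal increase over DMSO.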

Assay [7] has the same target. The experiment in a line: OT_AR_ARSRC1_0480: Odyssey Thera (OT) 8-hour HEK293T Protein-Complementation Assay for Androgen Receptor/SRC-1 Co-activator (AID 2283354).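 Also: hits raise the complementation signal above DMSO so AC50 marks enhancers.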 An outline of the steps:
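Split-Venus PCA, stable HEK293T, AR/SRC-1 fusions; 8 h exposure. Readout: 488nm N/C fluorescence ratio, ≥400 cells/image; fitted upward vs DMSO baseline.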

In assay [8] the target is T1, Estrogen receptor (Homo sapiens) + Estrogen receptor beta (Homo sapiens). Put plainly: OT_ER_ERaERb_1440: Odyssey Thera (OT) 24-hour HEK293T Protein-Complementation Assay for Estrogen Receptor-alpha/-beta Homodimer (AID 2283356).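 Also: heteromer of ER alpha and ER beta binding domains; hits raise reporter fluorescence and both agonists and antagonists give an increase.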 An outline of the steps: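 24 h exposure; HEK293T PCA cells with ERα/ERβ LBD fragments; signal rise in nuclear or whole-cell fluorescence over vehicle.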

The target in assay [9] is Estrogen receptor beta (Homo sapiens) (UniProt Q92731). Put plainly: OT_ER_ERbERb_0480: Odyssey Thera (OT) 8-hour HEK293T Protein-Complementation Assay for Estrogen Receptor-beta/-beta Homodimer (AID 2283357).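 Also: active means signal gain over DMSO baseline.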 An outline of the steps:
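Homodimerization of ER-beta LBD measured by protein-fragment complementation in HEK293T; 8 h dosing; fixed, Draq5 counterstain; fluorescence intensity gain over DMSO baseline, positive fitting direction; laser scanning cytometry.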

Assay [10] addresses rat Mineralocorticoid Receptor (MR), Nr3c2 (gene 25672) (UniProt P22199). Put plainly: NVS_NR_rMR: NovaScreen (NVS) Nuclear Receptor Binding Assay for rat Mineralocorticoid Receptor (MR) (AID 2283355). The gist of the method:
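Radioligand displacement, scintillation readout; tissue source adrenalectomized rat brain supernatant. Read 24 h post-dose. Screened in duplicate at 25 uM, DMSO negative control, controls on every plate; actives re-run in concentration series.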

Chain of Estrogen receptor beta (Homo sapiens) (Q92731 whole entry, looked up, the tested form may be a part): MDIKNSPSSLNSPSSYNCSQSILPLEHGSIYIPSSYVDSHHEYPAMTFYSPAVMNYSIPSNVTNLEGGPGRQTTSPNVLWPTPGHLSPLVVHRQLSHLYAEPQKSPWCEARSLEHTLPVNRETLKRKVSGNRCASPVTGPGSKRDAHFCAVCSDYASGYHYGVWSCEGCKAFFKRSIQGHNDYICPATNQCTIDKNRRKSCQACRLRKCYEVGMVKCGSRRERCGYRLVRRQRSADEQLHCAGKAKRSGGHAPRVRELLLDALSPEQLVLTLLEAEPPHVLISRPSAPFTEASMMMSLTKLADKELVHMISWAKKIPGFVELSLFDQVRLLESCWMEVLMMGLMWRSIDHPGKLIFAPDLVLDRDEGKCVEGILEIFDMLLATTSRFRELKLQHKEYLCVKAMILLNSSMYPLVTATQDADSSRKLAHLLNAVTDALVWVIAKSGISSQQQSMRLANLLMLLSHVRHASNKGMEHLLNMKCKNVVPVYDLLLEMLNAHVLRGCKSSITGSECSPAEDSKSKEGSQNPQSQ
Chain of Androgen Receptor/SRC-1 Co-activator, AR (gene 367) (P10275 whole entry, looked up, the tested form may be a part): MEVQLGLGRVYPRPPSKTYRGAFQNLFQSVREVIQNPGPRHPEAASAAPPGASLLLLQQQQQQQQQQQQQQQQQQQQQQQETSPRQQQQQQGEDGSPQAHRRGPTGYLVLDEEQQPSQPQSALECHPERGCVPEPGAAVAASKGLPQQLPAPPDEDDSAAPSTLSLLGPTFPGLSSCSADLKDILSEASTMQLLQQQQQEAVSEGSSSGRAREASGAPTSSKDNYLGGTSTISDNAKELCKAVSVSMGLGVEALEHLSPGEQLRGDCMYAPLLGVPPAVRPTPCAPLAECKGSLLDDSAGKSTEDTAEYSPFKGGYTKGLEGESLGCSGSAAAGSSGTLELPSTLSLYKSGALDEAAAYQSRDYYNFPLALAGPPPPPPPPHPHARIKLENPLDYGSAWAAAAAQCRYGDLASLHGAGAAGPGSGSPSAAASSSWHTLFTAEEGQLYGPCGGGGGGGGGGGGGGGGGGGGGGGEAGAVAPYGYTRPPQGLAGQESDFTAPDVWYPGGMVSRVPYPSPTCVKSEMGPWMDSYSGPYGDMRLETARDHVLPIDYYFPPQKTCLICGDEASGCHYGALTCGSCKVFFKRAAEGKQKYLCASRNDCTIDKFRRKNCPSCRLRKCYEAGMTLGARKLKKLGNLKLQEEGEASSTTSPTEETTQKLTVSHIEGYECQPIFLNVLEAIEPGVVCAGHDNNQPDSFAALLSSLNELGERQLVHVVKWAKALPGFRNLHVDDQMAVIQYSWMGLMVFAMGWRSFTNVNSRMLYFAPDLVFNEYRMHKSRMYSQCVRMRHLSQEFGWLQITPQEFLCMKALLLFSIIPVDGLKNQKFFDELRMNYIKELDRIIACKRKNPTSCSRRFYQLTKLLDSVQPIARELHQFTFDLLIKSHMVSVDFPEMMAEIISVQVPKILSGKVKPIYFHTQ
Chain of Estrogen receptor (Homo sapiens) (P03372 whole entry, looked up, the tested form may be a part): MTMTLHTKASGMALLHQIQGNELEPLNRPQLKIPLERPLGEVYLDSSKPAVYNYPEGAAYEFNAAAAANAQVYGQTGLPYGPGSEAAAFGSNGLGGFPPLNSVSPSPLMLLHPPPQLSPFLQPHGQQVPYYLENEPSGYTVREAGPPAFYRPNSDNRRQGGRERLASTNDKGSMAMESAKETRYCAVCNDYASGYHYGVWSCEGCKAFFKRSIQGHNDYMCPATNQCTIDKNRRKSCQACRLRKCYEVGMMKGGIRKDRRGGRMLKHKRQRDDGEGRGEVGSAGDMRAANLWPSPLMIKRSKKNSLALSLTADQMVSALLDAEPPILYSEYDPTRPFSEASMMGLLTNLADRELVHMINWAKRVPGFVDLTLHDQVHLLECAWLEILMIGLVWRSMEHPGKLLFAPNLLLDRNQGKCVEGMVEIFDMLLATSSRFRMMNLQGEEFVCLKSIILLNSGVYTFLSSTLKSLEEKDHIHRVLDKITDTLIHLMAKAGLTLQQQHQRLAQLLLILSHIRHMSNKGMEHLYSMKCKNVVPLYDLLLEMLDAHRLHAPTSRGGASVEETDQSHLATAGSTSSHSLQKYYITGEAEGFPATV
T1 sequence (P03372 whole entry, looked up, the tested form may be a part): as above
T1 sequence (Q92731 whole entry, looked up, the tested form may be a part): as the sequence (Q92731 whole entry, looked up, the tested form may be a part) above
Chain of Bile acid receptor (Homo sapiens) (Q96RI1 whole entry, looked up): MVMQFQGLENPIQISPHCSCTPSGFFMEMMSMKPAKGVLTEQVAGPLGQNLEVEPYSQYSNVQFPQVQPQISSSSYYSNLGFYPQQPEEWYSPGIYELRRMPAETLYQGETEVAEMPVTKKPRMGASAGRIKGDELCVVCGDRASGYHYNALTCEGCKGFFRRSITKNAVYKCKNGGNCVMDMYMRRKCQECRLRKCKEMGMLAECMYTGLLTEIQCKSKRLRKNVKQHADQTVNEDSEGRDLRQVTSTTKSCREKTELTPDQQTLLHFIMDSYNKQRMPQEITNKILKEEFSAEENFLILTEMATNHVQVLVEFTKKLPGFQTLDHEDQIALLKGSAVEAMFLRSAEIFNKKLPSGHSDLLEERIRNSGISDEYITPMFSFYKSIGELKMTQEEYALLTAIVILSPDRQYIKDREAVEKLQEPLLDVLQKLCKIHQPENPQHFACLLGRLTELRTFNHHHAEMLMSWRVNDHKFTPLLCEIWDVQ
Chain of rat Mineralocorticoid Receptor (MR), Nr3c2 (gene 25672) (P22199 whole entry, looked up): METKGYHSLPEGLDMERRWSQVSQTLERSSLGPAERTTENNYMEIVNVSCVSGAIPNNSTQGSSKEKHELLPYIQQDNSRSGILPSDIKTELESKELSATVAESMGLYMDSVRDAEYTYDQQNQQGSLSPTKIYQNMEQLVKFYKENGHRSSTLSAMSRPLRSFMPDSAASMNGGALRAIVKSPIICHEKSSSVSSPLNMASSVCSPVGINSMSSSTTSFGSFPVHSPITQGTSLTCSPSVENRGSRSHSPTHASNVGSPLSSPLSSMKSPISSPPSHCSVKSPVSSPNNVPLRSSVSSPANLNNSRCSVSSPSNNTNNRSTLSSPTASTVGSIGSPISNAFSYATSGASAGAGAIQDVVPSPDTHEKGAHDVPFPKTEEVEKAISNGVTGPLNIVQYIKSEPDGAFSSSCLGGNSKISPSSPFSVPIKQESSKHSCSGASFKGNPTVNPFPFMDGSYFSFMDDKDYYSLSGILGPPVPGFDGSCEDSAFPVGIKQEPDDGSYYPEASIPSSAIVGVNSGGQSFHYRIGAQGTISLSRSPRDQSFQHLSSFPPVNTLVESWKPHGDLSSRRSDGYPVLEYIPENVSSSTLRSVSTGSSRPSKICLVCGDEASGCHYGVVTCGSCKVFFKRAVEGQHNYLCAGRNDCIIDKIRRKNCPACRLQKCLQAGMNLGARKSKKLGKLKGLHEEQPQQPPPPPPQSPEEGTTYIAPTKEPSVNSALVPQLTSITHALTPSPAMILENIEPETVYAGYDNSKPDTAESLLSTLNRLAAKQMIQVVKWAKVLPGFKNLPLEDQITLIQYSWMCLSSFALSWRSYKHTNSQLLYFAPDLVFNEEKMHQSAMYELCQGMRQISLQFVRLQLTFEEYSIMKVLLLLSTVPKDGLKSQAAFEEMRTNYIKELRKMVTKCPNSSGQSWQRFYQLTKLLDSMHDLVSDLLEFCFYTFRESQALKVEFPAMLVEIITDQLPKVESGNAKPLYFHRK

One may read the AC50 as the concentration giving half of the maximal activity seen. Consider `CC/C(=C(/CC)c1ccc(O)cc1)c1ccc(O)cc1`, for which, in [1], the AC50 is 12.6 µM (active) and the compound was classed as inactive.
For the compound `Cc1cc(F)ccc1-c1cc(N2CC[C@@H](O)[C@H]2CO)ncc1N(C)C(=O)C(C)(C)c1cc(C(F)(F)F)cc(C(F)(F)F)c1`, the call in assay [2], in assay [3], in [4], in assay [5] and in assay [8] was inactive. For the same compound, the AC50 in assay [6] was 15.2 µM (active); in [7], 23.6 µM (active).
As to `CCN(Cc1cccnc1)C(=O)c1cccc(Cl)c1[C@]1(C)C(=O)N(Cc2ccc(OC)cc2OC)c2ccc(Cl)cc21`, the AC50 in assay [1] was 18.3 µM (active); in assay [6], 2.59 µM (active). In addition, the compound was called inactive in [2], in assay [4], in [5], in [7], in assay [8] and in [9].
For the compound `O=C1c2ccccc2C(=O)N1CCc1noc(-c2ccc(CN3CCCCCC3)s2)n1`, the outcome in [2] and in assay [4] was inactive.
`O=C1CCC(C2CCCCC2)CC1`: in [1], the outcome was inactive.
`OC12N=C(c3ccccc3)SC1Cc1cc(Cl)ccc12` (stereo unspecified): the result in [1], in [2], in assay [4], in [5] and in [8] was inactive.
Take `CCOC(=O)O[C@H](C)OC(=O)c1ccc2c(c1)cc(C(=O)NC1CCN(C(C)C)CC1)n2Cc1cc(-c2ccc(Cl)s2)on1`: in assay [1], the AC50 was 17.8 µM (active). Moreover, the outcome in assay [2], in [4] and in assay [8] was inactive.
For `O=c1c(-c2ccc(O)cc2)coc2cc(O)cc(O)c12`, the compound was called inactive in assay [1], in assay [3], in assay [6] and in [7].
For the compound `CCCCCc1ccc(N)cc1`, the result in assay [1], in [2], in assay [4], in [5] and in [8] was inactive. Further, the AC50 was 67 µM (active) and 67.6 µM (active) in assay [4]; 46.8 µM (active) and 40 µM (active) and 53.9 µM (active) in assay [5]; 18.9 µM (active) and 27.8 µM (active) and 42.5 µM (active) in [8].
Consider `Cc1cccc2ccccc12`, for which the compound was called inactive in [2] and in assay [4].
Consider `CN1C(=O)CC[C@H]1c1cccnc1`, for which the compound was called inactive in assay [9].
As to `CCCOC(=O)c1cc(O)c(O)c(O)c1`, the outcome in [2] was inactive. Besides, the AC50 in [4] was 50 µM (active); in assay [5], 39.8 µM (active); in [8] it was 49 µM (active); in [9], 25.4 µM (active).
Turning to `COc1cccc([C@H](O)C2CCN(CCc3ccc(F)cc3)CC2)c1OC`, the compound was classed as inactive in assay [2], in assay [4], in assay [5] and in assay [8].
As for `Oc1ccc2ccccc2c1`, the result in [6] and in [7] was inactive.
Turning to `CCCCCCCCOc1ccc(C(=O)c2ccccc2)c(O)c1`, the result in [2] and in assay [4] was inactive.
On to `NC(=O)c1nc(-c2cccc(-c3cc(F)ccc3OCC(F)(F)C(F)(F)F)c2)n[nH]1`, for which the outcome in assay [2], in assay [4] and in assay [8] was inactive. Besides, the AC50 in assay [6] and in assay [7] was 50 µM (active) each time.
Take `CCCCCCCCCCCCO`: the outcome in assay [2], in assay [4], in assay [5] and in assay [8] was inactive.
For `CCCC(=O)OCCC(C)C`, the compound was classed as inactive in [2], in assay [4], in [6] and in assay [7].
Turning to `CC(C)(C)c1csc(-c2cc3cc(OCc4ccccc4CC(=O)O)ccc3o2)n1`, the outcome in assay [2], in assay [4], in assay [5] and in assay [8] was inactive.
Take `CC[C@H](NC(=O)c1cc(F)ccc1NS(=O)(=O)c1cccc2cccnc12)c1ccccc1`: the result in [2], in [4], in [5] and in assay [8] was inactive.
Consider `O=c1ccc2ccccc2o1`, for which the compound was called inactive in assay [2], in assay [4], in [5] and in assay [8].
Regarding `O=C=NCCCCCCN=C=O`, the outcome in [2], in [4], in assay [5] and in assay [8] was inactive.
As for `Cc1ccc2oc(CN(Cc3ccccc3)C(=O)Nc3c(F)cc(F)cc3F)c(-c3ccc(Cl)cc3)c2c1`, the result in assay [2], in assay [4], in assay [5] and in assay [8] was inactive.
Regarding `O=C(O)Cn1c(=O)n(Cc2ccc(Br)cc2F)c(=O)c2ccc(Cl)cc21`, the result in assay [2], in [4], in [5], in assay [6] and in assay [8] was inactive.
Consider `CN(C[C@@H](CC[N+]12CCC(C3CCCCC3)(CC1)CC2)c1ccc(Cl)c(Cl)c1)C(=O)c1cc(C(F)(F)F)cc(C(F)(F)F)c1`, for which the compound was called inactive in assay [2] and in assay [4]. Moreover, the AC50 in assay [6] is 21.3 µM (active); in [7], 20.9 µM (active).
On to `Cc1occc1C(=O)Nc1ccc(C(=O)N2CCC(F)(F)/C(=C\C(=O)N3CCC(N4CCCCC4)CC3)c3ccccc32)cc1`, for which the call in assay [2], in [7] and in assay [9] was inactive. Further, the AC50 in [4] was 27.7 µM (active); in assay [5], 26.9 µM (active); in [6] it was 32.3 µM (active); in assay [8], 33.5 µM (active).
For `C[C@]12CC[C@@H]3c4ccc(O)cc4CC[C@H]3[C@@H]1CC[C@H]2O`, the AC50 in assay [10] was 0.135 µM (active).
With `c1ccc(C[n+]2cccc3ccccc32)cc1`, the result in assay [2], in assay [4], in [5] and in [8] was inactive.
Regarding `OCCO`, the outcome in [2], in [4], in [6] and in [7] was inactive.
For `COc1cc(C(=O)NC2CCN(C)CC2)ccc1Nc1ncc2c(n1)N(C1CCCC1)CC(F)(F)C(=O)N2C`, the AC50 in assay [2] is 2.24 µM (active); in [6], 25.9 µM (active); in [7], 52.5 µM (active); in assay [8], 11 µM (active). The call in assay [4] and in [5] was inactive.
